# Laboratory results from PubChem BioAssay (NCATS).
# A number with no mark means an inactive call. Calls of active or inactive are those of the source. The call rests on the fitted dose curve; in most records, active means well fitted inhibition curve with a large enough effect; inconclusive means small, poorly fitted or top-dose-only effect; inactive means flat fitted curve, though single readings scatter.
# Biological target: ATP-dependent DNA helicase Q1 (Homo sapiens) (UniProt P46063)
# Assay: qHTS Validation Assay for Inhibitors of RecQ-Like Dna Helicase 1 (RECQ1) (AID 2353)
# Conditions: recombinant RECQ1 helicase DNA unwinding assay; series mostly up to 25.6 µM; activity change, negative = inhibition: at the top concentration
# Excerpt: Survival of cells and the faithful propagation of the genome depend on elaborate mechanisms of detecting and repairing DNA damage. Treatment of advanced cancer relies on radiation therapy or chemotherapy, which kill cancer cells by causing extensive DNA damage. It is often found, that cancer cells develop resistance to therapy through enhanced activity of DNA repair functions; this has led to an increased interest in developing drugs that interfere with DNA repair, which could sensitize cancer cells to conventional therapy.
# This validation qHTS assay pertains to human RECQ1, which is important in resolving abnormal DNA structures formed during replication or homologous recombination. Shutting down the expression of RECQ1 leads to chromosomal instability and higher radiation sensitivity in cultured cells.
# The validation assay was a fluorescence quenching based kinetic qHTS for RECQ1 Helicase DNA unwinding. The activity was measured as ATP-dependent separation of a 20-bp DNA duplex extended by 30-nt single-stranded tails (forked duplex). The forked DNA substrate was tagged with rhodamine fluorophore (carboxytetramethyl rhodamine, TAMRA) and BHQ-2 (Black Hole Quencher 2) dark quencher. Strand separation results in an increase in the fluorescence of TAMRA (excitation 525 nm, emission 598 nm). This substrate construct operates in a red-shifted region where very few compound library members have been noted to fluoresce (PubChem AIDs 593 and 594). An additional feature of the assay is the inclusion of 2.5 ug/ml poly (dIdC), to reduce interference by compounds such as DNA intercalators, a major source of false inhibitors.
# Opher Gileadi, Structural Genomics Consortium, University of Oxford
# Screening Center PI: Austin, C.P.
# Screening Center: NIH Chemical Genomics Center [NCGC]
# Three uL of reaction buffer (25 mM Tris-HCl (pH 8.0), 5 mM NaCl, 2 mM MgCl2, 1mM DTT, 0.01% Tween- 20, and 2.5 ug/ml poly(dI-dC), including enzyme (50 nM RECQ1T1), were dispensed into a 1536-well Greiner black assay plate via solenoid-valve based nanoliter dispensers. Compounds (23 nl each in columns 5-48) and control (23 nl each in column 2 as dose-response) were transferred via a Kalypsys pintool equipped with a 1536-pin array. The plates were incubated for 15 min at room temperature, and then 1 ul of substrates (200 nM DNA and 2 mM ATP, final concentrations) was added to start the reaction. The plate was transferred into a ViewLux high-throughput CCD imager where the reaction progress was measured in a discontinuous kinetic mode (two reads spaced 2 hours apart, with intermediate room temperature incubation of the covered assay plate) by using standard red-fluorescence optics (excitation filter 525 nm, emission filter 598 nm). Enzyme-free and vehicle (DMSO) controls were included for signal normalization.
# Potency means the concentration at half of the fitted maximal effect.
# ATP-dependent DNA helicase Q1 (Homo sapiens), sequence (P46063 whole entry, looked up): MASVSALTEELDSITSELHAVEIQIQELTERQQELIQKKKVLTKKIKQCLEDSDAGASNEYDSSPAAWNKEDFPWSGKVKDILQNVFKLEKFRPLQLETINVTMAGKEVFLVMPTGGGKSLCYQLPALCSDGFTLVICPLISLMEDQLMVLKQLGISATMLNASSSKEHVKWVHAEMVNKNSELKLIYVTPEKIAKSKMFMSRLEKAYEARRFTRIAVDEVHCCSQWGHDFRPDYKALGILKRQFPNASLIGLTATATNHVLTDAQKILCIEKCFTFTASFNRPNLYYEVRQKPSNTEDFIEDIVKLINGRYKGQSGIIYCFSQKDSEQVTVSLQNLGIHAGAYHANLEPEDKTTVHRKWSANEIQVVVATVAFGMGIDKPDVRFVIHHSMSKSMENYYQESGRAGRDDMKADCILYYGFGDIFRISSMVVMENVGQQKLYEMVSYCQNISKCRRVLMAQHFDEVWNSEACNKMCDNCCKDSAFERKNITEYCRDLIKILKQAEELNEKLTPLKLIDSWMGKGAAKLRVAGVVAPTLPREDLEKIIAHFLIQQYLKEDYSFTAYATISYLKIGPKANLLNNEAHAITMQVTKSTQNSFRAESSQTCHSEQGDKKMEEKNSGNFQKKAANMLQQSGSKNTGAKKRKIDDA
SMILES,"activity change, negative = inhibition",Potency
CC[C@H]1CN2CCc3cc(OC)c(OC)cc3[C@@H]2C[C@@H]1C[C@H]1NCCc2cc(OC)c(OC)cc21,15.3%,–
CC(CN1c2ccccc2Sc2ccccc21)N(C)C (stereo not given),-1.15%,–
OCc1cc(C(O)CNCCCCCCOCCCCc2ccccc2)ccc1O (stereo not given),-4.25%,–
CNCCCC1c2ccccc2C=Cc2ccccc21,1.33%,–
COC(=O)C1=C(C)NC(C)=C(C(=O)OC)C1c1ccccc1[N+](=O)[O-],-2.5%,–
C[C@]12CC[C@@H]3c4ccc(O)cc4CC[C@H]3[C@@H]1CCC2=O,-1.56%,–
NC(N)=NCCC[C@H](N)C(=O)O,-7.57%,–
CC(C)NC[C@H](O)c1ccc(O)c(O)c1,–,inactive
CC(C)C(=O)c1c(C(C)C)nn2ccccc12,0.074%,–
CN(C)CC[C@@H](c1ccc(Cl)cc1)c1ccccn1,2.32%,–
CCN(CC)CCNC(=O)c1cc(Cl)c(N)cc1OC,3.53%,–
CN(C)CCOC(C)(c1ccccc1)c1ccccn1 (stereo not given),-1.73%,–
NC(=O)c1ncn([C@@H]2O[C@H](CO)[C@@H](O)[C@H]2O)n1,0.69%,–
CC1=C(CC(=O)O)c2cc(F)ccc2/C1=C\c1ccc(S(C)(=O)=O)cc1,-0.592%,–
CC(C(O)c1ccc(O)cc1)N1CCC(Cc2ccccc2)CC1 (stereo not given),-1.47%,–
CNCCC(Oc1ccc(C(F)(F)F)cc1)c1ccccc1 (stereo not given),-7.51%,–
CN(C)CCCN1c2ccccc2Sc2ccc(Cl)cc21,-1.9%,–
C[C@H]1O[C@@H](n2cc(F)c(=O)[nH]c2=O)[C@H](O)[C@@H]1O,-1.61%,–
CN(C)CCC=C1c2ccccc2CCc2ccccc21,0.751%,–
CN(C)CCCN1c2ccccc2CCc2ccccc21,-5.54%,–

SMILES,"activity change, negative = inhibition",Potency
CSc1ccc2c(c1)N(CCC1CCCCN1C)c1ccccc1S2 (stereo not given),-5.78%,–
CC1=C(/C=C/C(C)=C/C=C/C(C)=C/C(=O)O)C(C)(C)CCC1,-23.2%,–
CCN(CC)CCOC(=O)C1(C2CCCCC2)CCCCC1,1.88%,–
CC1=C(CC(=O)O)c2cc(F)ccc2/C1=C\c1ccc(S(C)=O)cc1 (stereo not given),-0.724%,–
COc1ccc(Cl)cc1C(=O)NCCc1ccc(S(=O)(=O)NC(=O)NC2CCCCC2)cc1,0.6%,–
C=Cc1c(C)c2cc3[nH]c(cc4nc(cc5nc(cc1[nH]2)C(C)=C5CCC(=O)O)C(CCC(=O)O)=C4C)c(C)c3C=C,–,11.2 µM (active)
Nc1cc(=O)[nH]c(N)n1,-5.76%,–
N=c1c[n+](N2CCOCC2)[n-]o1,-2.73%,–
CSc1ccc2c(c1)C(N1CCN(C)CC1)Cc1ccccc1S2 (stereo not given),6.41%,–
CC(CN(C)C)CN1c2ccccc2CCc2ccccc21 (stereo not given),2.12%,–
CCCCCCCCCCCCCCCC(=O)NCCO,1.36%,–
CCCn1cnc2c1c(=O)n(CCCCC(C)=O)c(=O)n2C,-0.37%,–
CC(C)(C)c1onc(OCP(=O)(O)O)c1CC(N)C(=O)O (stereo not given),-1.52%,–
CC(C)(C(=O)O)c1ccc(C(O)CCCN2CCC(C(O)(c3ccccc3)c3ccccc3)CC2)cc1 (stereo not given),-2.96%,–
C#CCN(C)Cc1ccccc1,-2.68%,–
Cc1cc(N)c2ccccc2[n+]1CCCCCCCCCC[n+]1c(C)cc(N)c2ccccc21,-21.3%,–
CC(=O)OCC(=O)[C@@]1(O)CC[C@H]2[C@@H]3CCC4=CC(=O)CC[C@]4(C)[C@H]3C(=O)C[C@@]21C,0.0943%,–
CNCC(O)c1ccc(O)c(O)c1 (stereo not given),-1.74%,–
C[C@](N)(Cc1ccc(O)cc1)C(=O)O,-4.05%,–
CN1CCN(C2Cc3ccccc3Sc3ccc(Cl)cc32)CC1 (stereo not given),1.97%,–
